Among all 320,000 compounds or so, about 2,100 (0.66%) were called active. Another 53% or so got no clear call; they are omitted. The call rests on the fitted dose curve; in most records, active means well fitted inhibition curve with a large enough effect in the signal ratio, with a control signal flat (not every such curve was filed as active); inconclusive means small, poorly fitted or top-dose-only effect, or effect the other way, or a change in a side signal; inactive means flat fitted curve, though single readings scatter; the % refers to the signal ratio. Shown is part of a subset that was picked to be rich in actives.
Potency means the concentration at half of the fitted maximal effect.

The experiment in a line: qHTS Assay for Lipid Storage Modulators in Drosophila S3 Cells.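 On cell number change: cells counted by Cell Tracker Red CMTPX staining in the red channel.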 On lipid storage change, negative = inhibition: on the % scale 0 is the no-effect control and ±100 the full control effect. The note with it: BODIPY lipid droplet fluorescence, 18-24 h, cells fed with added oleic acid; cell number change: measured here: cell count max response; series mostly up to 46.1 µM; lipid storage change, negative = inhibition: at the top concentration. The procedure, abridged: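 Drosophila S3 cells got compounds at several concentrations plus oleic acid (400 uM solution). Laser-scanning cytometry with 488 nm excitation read lipid droplets at 500-530 nm and cells at 575-640 nm. Percent activity was relative to 20 uM Triacsin C.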
With `Cc1cccc(NC(=O)CCC(=O)N2CCOCC2)n1`, the “lipid storage change, negative = inhibition” value was 6.69% (inactive) and the cell number change is -0.208%. For the compound `COc1ccc(C2/C=C\CN(S(=O)(=O)/C=C/c3ccccc3)[C@H](Cc3ccccc3)C(=O)N2Cc2ccc(F)cc2)cc1` (stereo partly specified), the outcome was inactive and the cell number change stood at 2.68%. Regarding `Fc1ccccc1CNc1ccc(Cl)cc1`, the “lipid storage change, negative = inhibition” value is 12.9% (inactive) and the cell number change came out at -4.41%. Turning to `COc1ccc(NC(=O)C2CCN(S(=O)(=O)c3c(C)noc3C)CC2)cc1OC`, the “lipid storage change, negative = inhibition” value is -10.7% (inactive) and the cell number change was determined as 0.165%. As for `N#C/C(=C/c1ccc(OCc2ccc(C(=O)O)cc2)cc1)C(=O)Nc1ccccc1`, the “lipid storage change, negative = inhibition” value is 0.353% (inactive) and the cell number change stood at 14.9%. For the compound `COC(=O)CON1C(=O)c2ccccc2C1=O`, the Potency is 25.9 µM (active) and the cell number change was -16.7%. On to `COc1ccc(CCC(=O)Nc2cccc(S(=O)(=O)N(C)C)c2)cc1OC`, for which the “lipid storage change, negative = inhibition” value is -18.4% (inactive) and the cell number change is 15.7%. Take `COc1ccc(OC)c(CCNC(=O)Cn2cccc2C(=O)c2ccccc2C)c1`: the “lipid storage change, negative = inhibition” value was 3.63% (inactive) and the cell number change was determined as 3.16%. Regarding `Cc1nn(Cc2ccc(Cl)cc2)c(C)c1NC(=O)C1CC=CCC1C(=O)O` (stereo unspecified), the “lipid storage change, negative = inhibition” value is -8.85% (inactive) and the cell number change is 2.56%.

As to `CCOC(=O)C1=C(N)OC2=C(C(=O)CC(C)(C)C2)C1c1cccnc1` (stereo unspecified), the “lipid storage change, negative = inhibition” value was 26.8% (inactive) and the cell number change is -4.63%. As to `CC12COC3(C(=O)Nc4ccccc4F)CC1CCC32C` (stereo unspecified), the “lipid storage change, negative = inhibition” value was 0.0813% (inactive) and the cell number change is -23.5%.

In the case of `Cc1ccc(NC(=O)CCC(=O)Nc2ccc(C)cc2)cc1`, the “lipid storage change, negative = inhibition” value was -11.2% (inactive) and the cell number change is -16.8%. For the compound `Cc1cccc(-n2ncc3c2CCCC3NC(=O)CCN2CCCO2)c1C` (stereo unspecified), the “lipid storage change, negative = inhibition” value was -7.74% (inactive) and the cell number change is -19.9%. Consider `CCSc1nnc(NC(=O)c2nc(S(=O)(=O)Cc3ccc(F)cc3)ncc2Cl)s1`, for which the result was inactive and the cell number change is -9.14%. As to `CCOC(=O)c1sc2nc(C)nc(SCC(=O)NC(C)CCc3ccccc3)c2c1C` (stereo unspecified), the outcome was inactive.

Turning to `NC(=O)c1nsc(C(=O)N(CC(=O)NC2CCCC2)c2ccc(F)c(Cl)c2)c1N`, the Potency is 0.116 µM (active) and the cell number change is -7.14%. For `O=C(OCc1cc(Cl)ccc1OC(F)F)c1cccnc1`, the “lipid storage change, negative = inhibition” value is 8.44% (inactive) and the cell number change was determined as 13.9%. As for `Cc1onc(-c2ccncc2)c1C(=O)O`, the Potency was 20.6 µM (active) and the cell number change was -5.32%.

With `CCN1CCN(c2ccccc2NC(=O)C(C)Oc2ccc(C(C)=O)cc2)CC1` (stereo unspecified), the Potency was 18.4 µM (active) and the cell number change is -13.7%. Turning to `O=C(NCCN1CCOCC1)c1sc2ccccc2c1Cl`, the “lipid storage change, negative = inhibition” value was -5.29% (inactive) and the cell number change amounted to -1.8%. As to `CCOC(=O)N1CCC(NCCNC(=O)c2ccco2)CC1`, the result was inactive and the cell number change is -0.499%. Regarding `NC(=O)C1CCN(C(=O)CSc2nc3ccccc3o2)CC1`, the “lipid storage change, negative = inhibition” value is -27.1% (inactive). Take `S=C(NCCc1ccccc1)N1CCn2cccc2C1c1cccnc1` (stereo unspecified): the “lipid storage change, negative = inhibition” value was -3.98% (inactive) and the cell number change is -24.1%. For `O=C(C(c1ccccc1)c1ccccc1)N1CCN(CC(O)COc2ccccc2)CC1` (stereo unspecified), the Potency was 4.61 µM (active) and the cell number change was -10.2%. Turning to `CCCCN(C(=O)C1CC(=O)N(c2ccc(C)cc2)C1)c1c(N)n(CCC)c(=O)[nH]c1=O` (stereo unspecified), the Potency was 20.6 µM (active) and the cell number change was -1.39%. Consider `COc1ccc(/C=C/C(=O)N2CCNC(=O)C2)c(OC)c1`, for which the “lipid storage change, negative = inhibition” value is -28.8% (inactive). With `CCNC(=O)CN(CCc1ccccc1)S(C)(=O)=O`, the “lipid storage change, negative = inhibition” value is -19.8% (inactive) and the cell number change was -1.75%. In the case of `CC(C)c1onc(C(=O)N2CCOCC2)c1[N+](=O)[O-]`, the “lipid storage change, negative = inhibition” value was 2.21% (inactive) and the cell number change was -0.564%. On to `CCn1c(SCC(=O)N(C)C2CCS(=O)(=O)C2)nnc1-c1ccccc1` (stereo unspecified), for which the “lipid storage change, negative = inhibition” value was -21% (inactive) and the cell number change came out at -11.5%. On to `COCCCn1c(C)nnc1-c1cnn(-c2ccccc2)c1N`, for which the “lipid storage change, negative = inhibition” value is 10.4% (inactive) and the cell number change turned out to be 22.6%. As to `CC1CC(C)CN(C(=O)COC(=O)c2c[nH]c3ccccc23)C1` (stereo unspecified), the Potency is 0.92 µM (active) and the cell number change was -17%. As to `CC(=O)c1ccc(NC(=O)CN(C)CC(=O)Nc2cccc(F)c2)cc1`, the “lipid storage change, negative = inhibition” value is 7.62% (inactive) and the cell number change was determined as 10.5%. On the same counts, the results for `COc1ccccc1C1NC(=O)NC(C)=C1C(=O)OCc1ccccc1` (stereo unspecified) are 7.18% (inactive) and 8.03%.

Take `O=C(CSc1n[nH]c(-c2cc(Cl)ccc2Cl)n1)NCCN1C(=O)CSC1=O`: the Potency is 18.4 µM (active) and the cell number change worked out at -24.6%. Turning to `N#Cc1c(-c2ccco2)cc(-c2ccccc2)[nH]c1=O`, the “lipid storage change, negative = inhibition” value was 15.9% (inactive). For `CCn1cc(C(=O)N(C)CC(OC)OC)c(=O)c2cc(S(=O)(=O)N3CCOCC3)ccc21`, the call was inactive and the cell number change was 3.42%.

As for `CCN1CCc2nc(NC(=O)C(c3ccccc3)c3ccccc3)sc2C1`, the Potency is 20.6 µM (active) and the cell number change was -8.16%.

Consider `O=C(NCCc1ccccc1)C(=O)c1c(-c2ccccc2)cc2ccccn12`, for which the “lipid storage change, negative = inhibition” value is -8.26% (inactive) and the cell number change was -0.29%. As to `O=C(O)CCc1nc(-c2cccs2)no1`, the compound was called inactive and the cell number change was -23%. `Cc1cc(C(=O)N2CCc3c([nH]c4ccccc34)C2c2cccc(Cl)c2)nn1C` (stereo unspecified): the “lipid storage change, negative = inhibition” value is -2.18% (inactive) and the cell number change is -10.9%. For the compound `Cc1ccc(N(CC(=O)NC2CCCCC2C)S(=O)(=O)c2c(C)nn(C)c2C)cc1` (stereo unspecified), the Potency was 25.9 µM (active) and the cell number change was -1.91%. As to `COCc1cc(CN2CCN(Cc3ccsc3)C(CCO)C2)ccc1OC` (stereo unspecified), the outcome was inactive and the cell number change is 9.7%.

With `O=C(COc1cc2oc(=O)c3c(c2cc1Cl)CCCC3)N1C[C@H]2C[C@@H](C1)c1cccc(=O)n1C2`, the Potency was 1.46 µM (active) and the cell number change is 3.88%. For the compound `Cc1ccc(S(=O)(=O)N2CCOCC2)cc1NC(=O)COc1ccc(C(=O)c2ccccc2)cc1`, the Potency is 7.31 µM (active) and the cell number change was 12.9%.

Consider `Cn1c(=O)c2c(nc(NCCCO)n2CCc2ccccc2)n(C)c1=O`, for which the “lipid storage change, negative = inhibition” value is -17.7% (inactive) and the cell number change was -21.6%. Regarding `CCOc1cc(/C=C2\SC(=N)N(c3nonc3N)C2=O)ccc1OCC(N)=O`, the “lipid storage change, negative = inhibition” value was -17.3% (inactive) and the cell number change came out at 1.49%. Consider `S=c1[nH]nc(-c2cccs2)n1/N=C/c1cn(-c2ccccc2)nc1-c1ccccc1`, for which the “lipid storage change, negative = inhibition” value is -0.402% (inactive) and the cell number change was -2.97%. For `CC1=C(C(=O)N(C)C)C(c2ccc(N3CCOCC3)cc2)NC(=O)N1` (stereo unspecified), the compound was called inactive. With `COC(=O)c1sccc1N/N=C/c1cccc(Oc2ccccc2)c1`, the “lipid storage change, negative = inhibition” value was 10.2% (inactive) and the cell number change is -12.1%. As for `Cc1ccccc1C(=O)NC1CCN(CC(=O)NCc2ccc(F)cc2)CC1`, the “lipid storage change, negative = inhibition” value was 0.998% (inactive) and the cell number change was 9.44%. With `Cc1nc(SCC(=O)N(C)Cc2ccco2)c2c(C)c(C)sc2n1`, the “lipid storage change, negative = inhibition” value is 14.1% (inactive) and the cell number change is -25.2%. As for `COCC(C)NC(=O)COc1ccc(Cl)cc1Cl` (stereo unspecified), the compound was classed as inactive and the cell number change was 14.4%. For `COCCOC(=O)/C(C#N)=C/c1cn(Cc2ccccc2)nc1-c1cccnc1` the same measures were “inactive” and -16.4%. `Cc1cc(C)n2c(SCCO)nnc2n1`: the “lipid storage change, negative = inhibition” value was 23.7% (inactive) and the cell number change worked out at 8.77%. As for `CC(Sc1ccccc1)C(=O)N1CCN(S(=O)(=O)c2ccccc2F)CC1` (stereo unspecified), the “lipid storage change, negative = inhibition” value is -1.62% (inactive) and the cell number change amounted to -14.5%. On the same counts, the results for `CCOC(=O)c1ccc(NC(=O)Cn2nnc(-c3ccc(F)cc3)n2)cc1` are -18.5% (inactive) and -3.44%.

`O=C(CCNC(=O)c1ccccc1Cl)Nc1nc2ccccc2s1`: the “lipid storage change, negative = inhibition” value is 6.98% (inactive) and the cell number change was 9.97%.

For `COc1ccc(NC(=O)Nc2nnc(-c3ccco3)s2)cc1`, the “lipid storage change, negative = inhibition” value is -13.5% (inactive) and the cell number change worked out at 3.5%.

The record behind these values is PubChem BioAssay AID2685 (National Center for Advancing Translational Sciences (NCATS), 2010).
